# Compounds without any hit were thinned out: in the full panel of roughly 79,000, 15% have a hit. Values without a mark were called inactive. Activity calls are given as the source filed them. Rule as the data show it: active = growth inhibition above about 70%; inactive = the rest.
# Assay: NCI Yeast Anticancer Drug Screen. Data for the sgs1 strain (AID 173);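 also: 0% = growth of vehicle-only control cultures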
# Details: S. cerevisiae sgs1 mutant, active compounds read high
# Method: Growth inhibition of yeast strains with defined genetic alterations is measured as a screen for potential anti-cancer activity. Selected strains with alterations in DNA damage repair or cell cycle control were exposed to compounds and growth inhibition was measured relative to vehicle treated controls. The strain used in this assay is sgs1
SMILES,growth inhibition (at 1.2 µM) [%],growth inhibition (at 3.7 µM),growth inhibition (at 11.0 µM),growth inhibition (at 33.0 µM),growth inhibition (at 100.0 µM)
COc1ccc(N)c2c1C(=O)c1ccccc1C2=O,-6,-6%,6%,68%,96% (active)
O=C1C=CC(=Nc2ccccc2)c2ccccc21,5,12%,29%,60%,76% (active)
O=S(=O)(c1cc(Cl)ccc1O)c1cc(Cl)ccc1O,26,91% (active),99% (active),99% (active),99% (active)
COc1ccc(N=Nc2ccc3oc(=O)c(C(=O)Nc4ccccc4)cc3c2)cc1,-9,18%,93% (active),97% (active),96% (active)
CC(C)c1cccc(O)c(=O)c1,-3,-11%,-1%,60%,98% (active)
COc1ccc2oc(-c3ccc(Cl)cc3)c(N3CCN(C)CC3)c2c1,-1,0%,96% (active),99% (active),99% (active)
Nc1nc(F)nc2c1ncn2C1OC(COP(=O)(O)O)C(O)C1O (stereo not given),18,30%,39%,47%,53%
O=C1C(Cl)=C(Cl)C(Cl)(Cl)C(Cl)C1(Cl)Cl (stereo not given),-7,36%,81% (active),100% (active),99% (active)
